# System: TDF
# Assay: H1.0 immunofluorescence intensity relative to DMSO (% of DMSO); higher = stronger H1.0 induction, active = 120 or more
# Details: concentration: 10 µM; 24 h
# In short: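 H1.0 nuclear intensity or cell number is stated as percent of the plate control, based on the median of replicates, and HCC1569 values were smoothed for positional effects. These came from HCC1569 and TDF cells treated with compounds at 10 µM for 24 h at 37 °C in triplicate, then fixed in 3.7% formaldehyde and stained with a rabbit anti-H1.0 antibody, an AlexaFluor 647 secondary and DAPI.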
# 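Also: TDF is a line of transformed human dermal fibroblasts of mesenchymal origin.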
row,Compound,H1.0 immunofluorescence intensity
1,CC=CC(=O)N(CC)c1ccccc1C [Crotamiton],101 (inactive)
2,Clc1ccc(C(Cn2ccnc2)OCc2csc3c(Cl)cccc23)c(Cl)c1.O=[N+]([O-])O (stereo unspecified),96.8 (inactive)
3,C#CCCCCCCCCCCCCCCCC(=O)O [17-Octadecynoic acid],92.5 (inactive)
4,CC1COc2c(C3(N)CC3)c(F)cc3c(=O)c(C(=O)O)cn1c23 (stereo unspecified) [Pazufloxacin],94.1 (inactive)
5,CCCCCCCCc1ccc(CCC(N)(CO)CO)cc1.Cl,210 (active)
6,COc1ccc2cc1Oc1ccc(cc1)CC1c3cc(c(OC)cc3CCN1C)Oc1c(OC)c(OC)c(OC)c3c1C(C2)N(C)CC3 (stereo unspecified) [Hernandezine],106 (inactive)
7,"O=Nc1ccc2oc(=O)ccc2c1 [6-Nitroso-1,2-benzopyrone]",92.2 (inactive)
8,O=C(NC(Cc1ccccc1)C(=O)CCl)OCc1ccccc1 [Z-L-Phe chloromethyl ketone],120 (inactive)
9,Cc1oncc1C(=O)Nc1ccc(C(F)(F)F)cc1 [Leflunomide],97.1 (inactive)
10,CC(C)CCNC(C)C1CCC2C3CC=C4CC(O)CCC4(C)C3CCC12C (stereo unspecified) [22-Azacholesterol],104 (inactive)
11,CC(C)c1cc(C(C)C)c(-c2csc(N(CCN(C)C)Cc3cccnc3)n2)c(C(C)C)c1,146 (active)

# Source: the supplement of paper PMC7156485
